Experimental data reported in PubChem BioAssay (NCATS).
Results filed as inconclusive are left out. Calls of active or inactive are those of the source. Calls follow the shape of the dose curve; as a rule, active = well fitted curve in the direction sought with a large enough effect; inconclusive = small, poorly fitted or top-dose-only effect, or another doubt; inactive = no such curve, though single readings can be large; an effect the other way counts as inactive or inconclusive.

Key:
[1] = Quantitative High-Throughput drug screen in 47 multiple myeloma cell lines against the NCATS MIPE library collection: KMS12PE_JCRB cell viability assay (AID 1918972); also: nearly all actives have a fitted effect of over 30% in size
Method in brief: (§1)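 We plated 500 myeloma cells per well, pinned in MIPE 4.0 compounds, and incubated for 48 hours at 37C. ATP was then quantified with CellTiter-Glo, with DMSO and media-only wells defining 100% and 0%.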

[2] = Quantitative High-Throughput drug screen in 47 multiple myeloma cell lines against the NCATS MIPE library collection: KMS20_JCRB cell viability assay (AID 1918973); also: nearly all actives have a fitted effect of over 45% in size
Method in brief: as §1

[3] = Quantitative High-Throughput drug screen in 47 multiple myeloma cell lines against the NCATS MIPE library collection: KMS26_JCRB cell viability assay (AID 1918975); also: nearly all actives have a fitted effect of over 45% in size
Method in brief: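 Relative luminescence from CellTiter-Glo served as the viability signal, referenced to DMSO-treated (100%) and cell-free medium (0%) controls. Treatment lasted 48 hours at 37C with 500 cells per well.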

[4] = Quantitative High-Throughput drug screen in 47 multiple myeloma cell lines against the NCATS MIPE library collection: MMM1_PLB cell viability assay (AID 1918976); also: nearly all actives have a fitted effect of over 35% in size
Method in brief: (§2)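 Plated at 500 cells per well, myeloma lines received MIPE 4.0 compounds by pin tool. Following 48 h culture at 37 °C, CellTiter-Glo luminescence gave viability relative to DMSO and media-only controls.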

[5] = Quantitative High-Throughput drug screen in 47 multiple myeloma cell lines against the NCATS MIPE library collection: MOLP8_DSMZ cell viability assay (AID 1918977); also: nearly all actives have a fitted effect of over 45% in size
Method in brief: as §2

[6] = Quantitative High-Throughput drug screen in 47 multiple myeloma cell lines against the NCATS MIPE library collection: NCIH929_DSMZ cell viability assay (AID 1918978); also: nearly all actives have a fitted effect of over 35% in size
Method in brief: as §2

[7] = Quantitative High-Throughput drug screen in 47 multiple myeloma cell lines against the NCATS MIPE library collection: MM1S_ATCC cell viability assay (AID 1918980); also: nearly all actives have a fitted effect of over 45% in size
Method in brief: as §2

[8] = Quantitative High-Throughput drug screen in 47 multiple myeloma cell lines against the NCATS MIPE library collection: MM1R_ATCC cell viability assay (AID 1918981); also: nearly all actives have a fitted effect of over 35% in size
Method in brief: as §2

[9] = Quantitative High-Throughput drug screen in 47 multiple myeloma cell lines against the NCATS MIPE library collection: KMS28PE_JCRB cell viability assay (AID 1918983); also: nearly all actives have a fitted effect of over 35% in size
Method in brief: as §2

[10] = Quantitative High-Throughput drug screen in 47 multiple myeloma cell lines against the NCATS MIPE library collection: L363_DSMZ cell viability assay (AID 1918984); conditions: L363 myeloma viability, CellTiter-Glo ATP luminescence, 48 h; viability (% of control): at 45.8 µM (top of the series); also: nearly all actives have a fitted effect of over 40% in size
Method in brief: as §2

[11] = Quantitative High-Throughput drug screen in 47 multiple myeloma cell lines against the NCATS MIPE library collection: KMS34_JCRB cell viability assay (AID 1918985); also: nearly all actives have a fitted effect of over 40% in size
Method in brief: as §2

[12] = Quantitative High-Throughput drug screen in 47 multiple myeloma cell lines against the NCATS MIPE library collection: OCIMY7_PLB cell viability assay (AID 1918987); conditions: OCI-MY7 myeloma viability, CellTiter-Glo ATP, 48 h; viability (% of DMSO): at 45.8 µM (top of the series); also: nearly all actives have a fitted effect of over 65% in size
Method in brief: as §2

[13] = Quantitative High-Throughput drug screen in 47 multiple myeloma cell lines against the NCATS MIPE library collection: OCIMY5_PLB cell viability assay (AID 1918988); also: nearly all actives have a fitted effect of over 65% in size
Method in brief: as §2

[14] = Quantitative High-Throughput drug screen in 47 multiple myeloma cell lines against the NCATS MIPE library collection: OPM1_PLB cell viability assay (AID 1918989); also: nearly all actives have a fitted effect of over 40% in size
Method in brief: as §2

[15] = Quantitative High-Throughput drug screen in 47 multiple myeloma cell lines against the NCATS MIPE library collection: SKMM1_PLB cell viability assay (AID 1919863); conditions: SKMM1 myeloma viability, CellTiter-Glo ATP, 48 h; viability: active compounds read low; also: nearly all actives have a fitted effect of over 35% in size
Method in brief: as §2

[16] = Quantitative High-Throughput drug screen in 47 multiple myeloma cell lines against the NCATS MIPE library collection: U266_ATCC cell viability assay (AID 1919864); also: nearly all actives have a fitted effect of over 35% in size
Method in brief: as §2

[17] = Quantitative High-Throughput drug screen in 47 multiple myeloma cell lines against the NCATS MIPE library collection: XG6_PLB cell viability assay (AID 1919865); also: nearly all actives have a fitted effect of over 40% in size
Method in brief: as §2

[18] = Quantitative High-Throughput drug screen in 47 multiple myeloma cell lines against the NCATS MIPE library collection: KMS21BM_JCRB cell viability assay (AID 1918974); conditions: ATP luminescence, 48 h; viability: at 45.8 µM (top of the series)
Method in brief: as §1

[19] = Quantitative High-Throughput drug screen in 47 multiple myeloma cell lines against the NCATS MIPE library collection: OCIMY1_PLB cell viability assay (AID 1918979); also: nearly all actives have a fitted effect of over 35% in size
Method in brief: as §2

[20] = Quantitative High-Throughput drug screen in 47 multiple myeloma cell lines against the NCATS MIPE library collection: LP1_DSMZ cell viability assay (AID 1918982); also: nearly all actives have a fitted effect of over 35% in size
Method in brief: as §2

Measured: Potency
Potency is read from the fitted curve at half-maximal effect.

CN[C@@H]1CN(c2ccc3c(=O)c(C(=O)O)cn(-c4nccs4)c3n2)C[C@@H]1OC
active: [2] 6.45 µM | [3] 18.2 µM | [4] 8.12 µM | [5] 6.45 µM | [6] 1.62 µM | [7] 0.257 µM | [8] 0.407 µM | [9] 18.2 µM | [11] 5.12 µM | [12] 5.75 µM | [13] 12.9 µM | [14] 14.4 µM | [15] 7.24 µM | [16] 8.12 µM | [17] 1.62 µM
inactive: [1] | [10]

O=C(c1ccc(C(=O)N2CCC(N3CCCC3)CC2)c(Nc2ccccc2)c1)N1CCC(N2CCCC2)CC1
inactive: [1] | [2] | [18] | [5] | [6] | [19] | [8] | [20] | [10] | [16] | [17]
active: [15] 6.62 µM

O=C(c1ccc(C=Cc2n[nH]c3ccccc23)cc1)N1CCNCC1
active: [1] 2.35 µM | [2] 1.87 µM | [18] 0.59 µM | [3] 16.6 µM | [4] 5.26 µM | [5] 16.6 µM | [6] 2.35 µM | [7] 16.6 µM | [9] 6.62 µM | [10] 3.72 µM | [11] 10.5 µM | [12] 0.662 µM | [13] 14.8 µM | [14] 2.64 µM | [17] 14.8 µM

c1cc(OCCN2CCCCC2)cc(-c2n[nH]c3ccc(-c4ncn[nH]4)cc23)c1
active: [1] 23.5 µM | [2] 18.7 µM | [18] 3.72 µM | [6] 8.33 µM | [7] 23.5 µM | [8] 26.4 µM | [9] 16.6 µM | [11] 20.9 µM | [12] 5.26 µM | [17] 5.26 µM

Cc1cccc(-c2[nH]c(C(C)(C)C)nc2-c2ccc3c(c2)OCO3)n1
active: [1] 3.72 µM | [2] 2.35 µM | [3] 16.6 µM | [4] 16.6 µM | [5] 6.62 µM | [6] 6.62 µM | [7] 16.6 µM | [9] 20.9 µM | [10] 2.35 µM | [11] 18.7 µM | [12] 9.35 µM | [13] 14.8 µM | [14] 1.87 µM | [15] 20.9 µM | [17] 2.96 µM

C[C@@H]1O[C@@H](O[C@H]2CC[C@@]3(C)[C@H](CC[C@@H]4[C@H]3C[C@@H](O)[C@]3(C)[C@@H](C5=CC(=O)OC5)CC[C@]43O)C2)C[C@H](O)[C@@H]1O[C@H]1C[C@H](O)[C@H](O[C@H]2C[C@H](O)[C@@H](O)[C@@H](C)O2)[C@H](C)O1 (stereo in doubt)
active: [1] 0.054 µM | [2] 0.27 µM | [18] 0.215 µM | [3] 0.27 µM | [4] 0.171 µM | [5] 0.152 µM | [6] 0.34 µM | [19] 0.241 µM | [7] 0.34 µM | [8] 0.27 µM | [20] 0.121 µM | [9] 0.152 µM | [10] 0.171 µM | [11] 0.34 µM | [12] 0.152 µM | [13] 0.136 µM | [14] 0.27 µM | [15] 0.303 µM | [16] 0.121 µM | [17] 0.152 µM

CC1(C)CC(=O)c2c(C(F)(F)F)nn(-c3ccc(C(N)=O)c(NC4CCC(O)CC4)c3)c2C1 (stereo not drawn)
active: [2] 0.0935 µM | [3] 0.0469 µM | [4] 0.372 µM | [5] 0.0418 µM | [6] 0.105 µM | [19] 0.235 µM | [7] 0.148 µM | [8] 0.118 µM | [9] 0.118 µM | [11] 0.105 µM | [12] 0.0662 µM | [13] 0.118 µM | [14] 0.105 µM | [15] 0.187 µM
inactive: [1]

COc1cc2ncn(-c3cc(OCc4ccccc4S(C)(=O)=O)c(C#N)s3)c2cc1OC
inactive: [1] | [2] | [3] | [19] | [8] | [20] | [11]
active: [4] 5.9 µM | [6] 4.69 µM | [7] 20.9 µM

Cc1nc(NC(=O)N2CCC[C@@H]2C(N)=O)sc1-c1csc(C(C)(C)C)n1
active: [1] 4.69 µM | [2] 2.64 µM | [18] 1.05 µM | [3] 1.18 µM | [4] 0.935 µM | [5] 0.166 µM | [6] 0.833 µM | [7] 6.62 µM | [8] 5.9 µM | [9] 3.72 µM | [10] 0.833 µM | [12] 3.32 µM | [13] 14.8 µM | [14] 14.8 µM | [16] 9.35 µM | [17] 4.69 µM

Cc1cccc(Nc2nc(N[C@@H]3CCCC[C@H]3N)ncc2C(N)=O)c1
active: [1] 16.6 µM | [2] 4.69 µM | [3] 20.9 µM | [4] 20.9 µM | [5] 14.8 µM | [19] 26.4 µM | [8] 26.4 µM | [20] 18.7 µM | [10] 16.6 µM | [12] 6.62 µM | [14] 16.6 µM | [15] 23.5 µM | [17] 0.743 µM
